Compounds with a hit are over-represented: about 12% of the library has one in this group of screens.
Sm TGR block: blocks Schistosoma mansoni thioredoxin glutathione reductase; purified TGR, DTNB reduction, TNB absorbance 405 nm; Potency, µM (doses to about 114 µM), without a hit: top-dose activity change, negative = inhibition, usual class: inhibitors; actives 3% (n = 360,000); AID 485364; active = well fitted inhibition curve with a large enough effect; inconclusive = small, poorly fitted or top-dose-only effect; inactive = no such curve, though single readings can be large or run the other way; also: potency is read from the fitted curve at half-maximal effect; % is scaled to controls: 0 for no effect and ±100 for the full control effect; nearly all actives have a fitted effect of over 60% in size
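First, TGR (20 nM dispensed) and NADPH were mixed with compound. Second, a 15 min room-temperature incubation followed. Third, further NADPH and then DTNB were added to start the reaction. Finally, TNB absorbance was monitored kinetically.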
Shiga toxin inh: blocks Shiga toxin action in Vero cells; Vero cells, Shiga toxin protein synthesis inhibition reporter; inhibition, % at 38.7 µM; actives 9.2% (n = 290,000); AID 2315; in the data active = inhibition mostly above about 28%, no sharp cut-off; inactive = mostly below about 43%; also: 0% is about no effect
FMDV inh: foot and mouth disease virus antiviral activity | FMDV antiviral cell-based qHTS | Potency, µM (doses to about 57.9 µM), for inactives: at the highest dose activity change, negative = inhibition, hits mostly inhibitors | actives 1.2% (n = 410,000) | AID 1159524; calls by dose curve; tested in HEK293T cells; also: read-out not given here; potency is read from the fitted curve at half-maximal effect; % is scaled to controls: 0 for no effect and ±100 for the full control effect; nearly all actives have a fitted effect of over 45% in size
Cycloheximide cs: counter-screen hit for Shiga toxin inhibitors, cycloheximide; cell reporter, cycloheximide protein synthesis inhibition counterscreen; max response, %; actives 12% (n = 300,000); AID 2314; in the data active = max response mostly above about 13%, no sharp cut-off; inactive = mostly below about 14%; also: read at 38.3 µM for the half of the compounds with a filed dose; 0% is about no effect
* = called active by the depositor.

COc1ccc(Nc2nc(-c3ccccc3)c3ccccc3n2)cc1 was read as Sm TGR block -1%, Shiga toxin inh 13, FMDV inh -4% and Cycloheximide cs -5.
CCOc1ccc(C(C)=O)cc1COC(=O)c1ccccc1C(=O)N(C)Cc1ccccc1 was read as Sm TGR block 20µM* and FMDV inh -17%.
Screening O=C(Nc1nc(-c2ccccc2)cs1)c1ccc2c(c1)S(=O)(=O)c1ccccc1C2=O returned Sm TGR block -19%, Shiga toxin inh -16, FMDV inh -10% and Cycloheximide cs -2.
CCOc1c(Br)cc(/C=N\NC(=O)c2ccccc2)cc1OC was read as Sm TGR block -8%, Shiga toxin inh active, FMDV inh -28% and Cycloheximide cs 32*.
`COc1ccc(-c2nc3cccc(C)n3c2NCc2ccco2)cc1OC` gave Sm TGR block -28%, Shiga toxin inh -4, FMDV inh inconclusive and Cycloheximide cs 16*.
CCCC(=O)N1CCN(c2ccc(NC(=O)c3ccco3)cc2)CC1 was read as Sm TGR block -1%, Shiga toxin inh 11, FMDV inh 29% and Cycloheximide cs 8.
Screening COc1ccc(CC(=O)n2[nH]c(=O)cc(C)c2=O)cc1OC returned Sm TGR block 22µM*, Shiga toxin inh -3, FMDV inh inconclusive and Cycloheximide cs 8.
`O=C(C1CC(c2ccc(F)cc2)=NO1)N1CCCc2ccccc21` (stereo not given) gave Sm TGR block -1%, Shiga toxin inh 17, FMDV inh -19% and Cycloheximide cs 0.
Screening COc1cc(C(CCN2CCCCC2)c2c(OC)cc(OC)c3c(-c4ccccc4)cc(=O)oc23)cc(OC)c1OC (stereo not given) returned Sm TGR block 45µM*, Shiga toxin inh -23, FMDV inh 5% and Cycloheximide cs -14.
For O=C(NCc1ccccc1F)c1cc2ccccn2n1 the results were Sm TGR block 7% and FMDV inh 67%.
Cc1cc(C)n(-c2ccc(NN=C(C#N)C#N)cc2)n1 was read as Sm TGR block 32µM*, Shiga toxin inh 18, FMDV inh inconclusive and Cycloheximide cs 14.
Cc1nc(N)sc1-c1csc(Nc2ccc(Cl)cn2)n1 was read as Sm TGR block -17%, Shiga toxin inh 48*, FMDV inh 15% and Cycloheximide cs 24*.
Cc1[nH]n(C(N)=S)c(=O)c1C(c1ccccc1)C(C#N)C#N (stereo not given) was read as Sm TGR block inconclusive, Shiga toxin inh 12, FMDV inh inconclusive and Cycloheximide cs -1.
Screening Cc1cc(O)c(-c2cc(O)c(C)cc2O)cc1O returned Sm TGR block 1.3µM*, Shiga toxin inh 11, FMDV inh inconclusive and Cycloheximide cs 10*.
`COc1ccc(CC(=O)OCCc2cc3cc(OC)c(OC)cc3c(=O)o2)cc1` gave Sm TGR block 7.1µM* and FMDV inh -6%.
For COC(=O)CCc1sc(NC2CCCCC2)nc1-c1ccc(OC)cc1 the results were Sm TGR block -11%, Shiga toxin inh 36, FMDV inh 19% and Cycloheximide cs 25*.
O=C(CSc1ccccn1)Nc1cccc(NC(=O)CSc2ccccn2)n1 was read as Sm TGR block -1%, Shiga toxin inh 20 and Cycloheximide cs 18.
CCCCCC(=O)N/N=C/c1ccc([N+](=O)[O-])o1 was read as Sm TGR block 40µM*, Shiga toxin inh 28, FMDV inh -11% and Cycloheximide cs 9.
CCCn1c(=O)c2sccc2n2c(CCCC(=O)Nc3cccc(CC)c3)nnc12 was read as Sm TGR block -1% and FMDV inh -19%.
For COc1ccccc1NC(=O)COc1ccc2c(c1)OCO2 the results were Sm TGR block 5%, Shiga toxin inh 70*, FMDV inh 39% and Cycloheximide cs 25*.
For COc1ccc(-n2ccn(CC(=O)Nc3ccccc3C(F)(F)F)c(=O)c2=O)cc1OC the results were Sm TGR block -5% and FMDV inh -1%.
Screening C=COC(=O)/C=C/C returned Shiga toxin inh -10 and Cycloheximide cs -4.
Screening CC(=O)Nc1nonc1-c1nnc(SCc2ccc(Cl)cc2)n1C returned Sm TGR block -3% and FMDV inh -6%.
COc1ccc2nc(NC(=O)c3cc(=O)c4cc(C)c(C)cc4o3)sc2c1 was read as Sm TGR block 1% and FMDV inh 2%.
`CC(Sc1nc(=O)cc(N)n1CCc1ccccc1)C(=O)Nc1ccc(Cl)cc1` (stereo not given) gave Sm TGR block 7% and FMDV inh -13%.
For Cc1nc(NC(=O)CSc2nccn2C)sc1C(=O)N(C)C the results were Sm TGR block -14%, Shiga toxin inh 43*, FMDV inh 4% and Cycloheximide cs 21*.
For CCCCC(=O)Nc1ccc(NC(=S)NC(=O)c2cccs2)cc1OC the results were Sm TGR block -28%, Shiga toxin inh 24, FMDV inh 6% and Cycloheximide cs 3.
`Cc1ccc(-c2cc(C(=O)N/N=C/c3c(C)nn(C)c3C)c3ccccc3n2)cc1C` gave Sm TGR block -25%, Shiga toxin inh 49, FMDV inh -5% and Cycloheximide cs 19*.
Cc1c(C(=O)O)nnn1-c1ccccc1 was read as Sm TGR block 12%, Shiga toxin inh -4, FMDV inh 0% and Cycloheximide cs -4.
Cc1nn(-c2ccccc2)c2c1N(CC(=O)N1CCN(c3ccccc3F)CC1)C(=O)CS2 was read as Sm TGR block -9% and FMDV inh 0%.
Screening CSc1ncccc1C(=O)OCC(=O)c1ccccc1 returned Sm TGR block 0%, Shiga toxin inh 11, FMDV inh 5% and Cycloheximide cs 14.
Screening COc1ccc(/C=C/c2nc3ccccc3n2Cc2ccccc2OC)cc1 returned Sm TGR block -5%, Shiga toxin inh 106*, FMDV inh -27% and Cycloheximide cs 69*.
Screening Cc1cc(C)c(C#N)c(Sc2nc(C)c([N+](=O)[O-])c(C)c2C#N)n1 returned FMDV inh 22µM*.
For COc1ccc2c(C)nc(Nc3nc(C)c(C)c(=O)[nH]3)nc2c1 the results were Sm TGR block 12%, Shiga toxin inh 25, FMDV inh 51% and Cycloheximide cs 48*.
Screening COc1ccc(S(=O)(=O)CCC(=O)N2CCN(c3ccccc3F)CC2)cc1 returned Sm TGR block inconclusive, Shiga toxin inh -9, FMDV inh 8% and Cycloheximide cs -2.
